# NPC1 prom act – activators of NPC1 promoter. Huh7 NPC1 promoter luciferase reporter, 24 h. Potency, µM (series often up to 9.22 µM), without a hit: top-dose activation, actives largely listed as activators. 320,000 tested, 2.4% active. AID 485313; also: % of control where 0% means no effect; nearly all actives have a fitted effect of over 60% in size
#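 Compounds in DMSO were transferred onto Huh7 NPC1-luciferase reporter cells pre-incubated 2 h; after 24 h at 37 °C, Amplite reagent was dispensed and luminescence recorded 10 min later.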
# ELG1 repair inh – blocks ELG1-dependent DNA repair in HEK293T cells. Potency, µM (top dose mostly 46.1 µM), inactives show at the highest dose activity change, negative = inhibition, usual class: inhibitors. AID 504467. 330,000 tested, 2.3% active. HEK293T ELG1-luciferase reporter, luminescence, 16 h; DNA damage induced by 5-fluorouridine; also: % is scaled to controls: 0 for no effect and ±100 for the full control effect; nearly all actives have a fitted effect of over 55% in size
#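 Reporter activity after DNA damage by 5-fluorouridine is monitored. Compound-treated cells incubate 16 hr at 37 °C, then ONE-Glo is added for 30 min before luminescence reading.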
# Rab9 promoter act – activators of Rab9 promoter; Huh7 Rab9 promoter-luciferase reporter, luminescence, 24 h; Potency, µM (top dose mostly 9.22 µM), for the others: at the highest dose activation, negative = inhibition, most hits filed as activators; 320,000 tested, 2.8% active; AID 485297; also: % of control where 0% means no effect; nearly all actives have a fitted effect of over 60% in size
#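 Steps: seed 1500 Huh7 Rab9-luc cells per well, rest 2 h at 37 °C; add compound in DMSO; incubate 24 h; add luciferase reagent, 10 min ambient; read luminescence.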
# SMN2 splice up – SMN2 splice variant enhancement; HEK293 SMN2-luciferase splicing reporter, luminescence, 30-36 h; AID 1458; 210,000 tested, 2.8% active; Potency, µM (doses to about 46.1 µM), for inactives: at the top dose activity change, positive = activation, usual class: activators; also: % of control where 0% means no effect; nearly all actives have a fitted effect of over 55% in size
#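 HEK293 cells carry an SMN2 minigene-luciferase reporter in which exon 7 inclusion puts luciferase in frame. Cells were seeded at 2000 cells/well, attached for 10-12 hours, then exposed to compounds for 30-36 hours at 37C before ONE-Glo luminescence.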
# ELG1 genotoxic – induces genotoxicity in HEK293T cells with luciferase-tagged ELG1; HEK293T ELG1-luciferase reporter, luminescence, 16 h; Potency, µM (top dose mostly 46 µM), without a hit: top-dose activity change, positive = activation, usual class: activators; 330,000 tested, 1.3% active; AID 504466; also: % of control where 0% means no effect; nearly all actives have a fitted effect of over 60% in size
#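 Cells (2,000/well) expressing the ELG1-luciferase fusion are dosed by pin tool and kept 16 hr at 37 °C, 5% CO2. Signal comes from ONE-Glo luciferase reagent after 30 min at room temperature.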
# FLuc modulator – counter-screen for miR-21 project: firefly luciferase inhibitors or activators; Potency, µM (titrated, usually from 57.5 µM), without a hit: at the top dose activity change, negative = inhibition, most hits filed as inhibitors; purified FLuc, Km substrates, luminescence inhibition; 360,000 tested, 6.9% active; P08659;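 also: plate controls were vehicle for no effect and reference inhibitor for full effect; nearly all actives have a fitted effect of over 55% in size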
# Target sequence (P08659 whole entry, looked up): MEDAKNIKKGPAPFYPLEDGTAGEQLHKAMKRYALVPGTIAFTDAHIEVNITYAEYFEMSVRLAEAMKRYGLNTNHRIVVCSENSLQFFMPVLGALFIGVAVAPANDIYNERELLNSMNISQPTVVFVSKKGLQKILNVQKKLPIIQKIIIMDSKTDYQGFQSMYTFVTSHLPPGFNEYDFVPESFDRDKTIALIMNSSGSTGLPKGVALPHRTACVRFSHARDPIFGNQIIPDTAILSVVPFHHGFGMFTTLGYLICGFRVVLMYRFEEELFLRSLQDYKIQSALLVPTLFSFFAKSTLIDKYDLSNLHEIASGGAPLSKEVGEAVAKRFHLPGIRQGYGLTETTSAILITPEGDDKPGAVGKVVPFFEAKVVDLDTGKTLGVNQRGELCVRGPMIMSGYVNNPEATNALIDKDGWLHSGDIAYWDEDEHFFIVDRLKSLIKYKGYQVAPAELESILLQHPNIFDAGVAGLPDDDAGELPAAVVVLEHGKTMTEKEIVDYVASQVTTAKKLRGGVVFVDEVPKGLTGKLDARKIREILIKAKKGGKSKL
#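 Purified P. pyralis luciferase, 10 nM final, with Km-level 10 uM D-luciferin and 10 uM ATP in 50 mM Tris acetate pH 7.5, 10 mM Mg acetate, 0.01% Tween-20, 0.05% BSA; 6-point qHTS titration about 60 µM downward; luminescence read.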
# * hit, by the source's call; ? = inconclusive; · = not tested or not shown. Shown are actives, neighbours in structure and some others; about 9.2% of the full set was active somewhere. Calls follow the shape of the dose curve; as a rule, active = well fitted curve in the direction sought with a large enough effect; inconclusive = small, poorly fitted or top-dose-only effect, or another doubt; inactive = no such curve, though single readings can be large; an effect the other way counts as inactive or inconclusive. Potency is read from the fitted curve at half-maximal effect.
SMILES,NPC1 prom act,ELG1 repair inh,Rab9 promoter act,SMN2 splice up,ELG1 genotoxic,FLuc modulator
O=C(Nc1ccccc1)/C(=C/c1ccccc1)c1ccccc1,1.2%,10.3µM*,-1.3%,9.1%,-2.7%,?
CCCCOC1(c2ccccc2)NC(=S)NN=C1c1ccccc1 (configuration not stated),-3.2%,-1.2%,-5.7%,-0.8%,1.8%,2.3%
CCOc1ccc(NC(=O)c2ccc3c(SCC(=O)O)c4c(nc3c2)CCC4)cc1,·,·,·,-64.8%,·,23.9µM*
CCOC(=O)COc1c(/C=N\OC)cc(Cl)cc1OC,-2.1%,1.7%,0.8%,-5.3%,-0.3%,1.2%
Fc1ccc(Nc2nc(-c3ccncc3)nc3ccccc23)cc1,-0.5%,2.31µM*,-0.3%,-21.4%,0.4%,-1.4%
O=C(Nc1cccc(S(=O)(=O)NC2=NCCCCC2)c1)c1cc(-c2ccccc2Cl)nc2ccccc12,-1.9%,23.1µM*,-2.7%,1.4%,-6.7%,-1.9%
CC(C)c1ccccc1NC(=O)c1ccc2ncsc2c1,2.0%,?,-1.6%,·,13.2%,?
CC(C)c1ccc(N=C2NN=C(c3cccs3)CS2)cc1,2µM*,?,0.708µM*,12.6µM*,?,6.01µM*
CCn1nc(C)c(/C=N\NC(=O)c2ccc3c(c2)OCO3)c1C,5.2%,?,2.5%,18.8%,15.4%,23.9µM*
CCOC(=O)C1CSC(Cc2ccc(OCc3ccc([N+](=O)[O-])cc3)cc2)N1 (configuration not stated),·,·,·,12.6µM*,·,·
Cn1cc(C(=O)NCCc2ccccc2)c(=O)c2cc(S(=O)(=O)N3CCCCCC3)ccc21,·,·,·,1.7%,·,-7.1%
Cc1csc(=O)n1CC(=O)OCC(=O)NNC(=O)c1ccc(Cl)cc1,-1.7%,-1.0%,-2.5%,·,1.0%,3.0%
O=C(CNC(=O)c1ccc(-c2ccccc2)cc1)Nc1ccc(S(=O)(=O)Nc2ncccn2)cc1,-2.0%,25.8%,12.7%,·,-2.1%,16.9µM*
Cc1ccc(/C=c2/sc3n(c2=O)CCCN=3)o1,?,?,2.82µM*,12.6µM*,?,15.1µM*
C/C(=N\Nc1cc(C)nc(-c2ccccc2O)n1)c1ccccc1O,-0.1%,?,-1.7%,·,-13.9%,15.1µM*
Cc1cccc(-c2cccc(NC(=O)C3CCCN(C(=O)c4csc(C)n4)C3)c2)c1 (configuration not stated),4.0%,?,20.8%,·,-4.1%,?
COc1ccc(S(=O)(=O)N2CCC(n3c(C)nc4cccnc43)CC2)cc1Cl,·,·,·,·,·,-3.6%
O=C(Nc1ccc2c(c1)OCO2)c1ccccn1,1.78µM*,?,1.41µM*,·,?,9.53µM*
CSc1nsc(SCC(=O)Nc2ccc(C(C)=O)cc2)n1,24.3%,?,15.3%,12.6µM*,8.2µM*,21.3µM*
CCOC(=O)c1ccccc1NC(=O)C1CCCO1 (configuration not stated),-0.3%,4.5%,1.5%,·,-1.5%,3.1%
Cc1nn(CC(=O)Nc2ccc3c(c2)nc(CCN2CCCCC2)n3C)c(=O)c2ccccc12,-1.3%,-13.7%,4.1%,19.1%,-2.8%,-0.4%
CC1=CC(=C(C#N)c2nc3ccccc3s2)C=C(C)N1Cc1ccco1,2.0%,-25.6%,5.8%,-15.6%,0.8%,4.78µM*
CCn1c(SCC(=O)NCCc2ccccc2)nnc1-c1cccs1,0.2%,-3.1%,3.1%,-10.8%,-1.9%,3.5%
Cc1ccc(-n2nnnc2SCC(=O)Nc2ccc(N3CCN(C)CC3)cc2)c(C)c1,6.3%,12.6%,-10.9%,·,-1.4%,-2.2%
CC(=O)c1ccc(NC(=O)c2cnn3ccccc23)cc1,0.355µM*,?,0.355µM*,-36.7%,1.3µM*,5.36µM*

# Screening data: PubChem BioAssay, National Center for Advancing Translational Sciences (NCATS)
